Data on 99 compounds can be found in PubChem BioAssay AID1220 (Sanford-Burnham Center for Chemical Genomics, 2008).

Screen size: about 190,000 compounds; about 1,300 (0.68%) were called active. Only a selection was taken, and actives are over-represented in it overall. A number with no mark means an inactive call. Rule as the data show it: active = inhibition above about 50%; inactive = the rest.

The target in this experiment is Mannose-6-phosphate isomerase (Homo sapiens) (UniProt P34949). Nature of the experiment: MPI inhibition at elevated mannose 6-phosphate – biochemical, fluorescence intensity, high mannose 6-phosphate, primary screen (AID 1220). The settings on record: recombinant PMI enzyme, coupled fluorescence intensity; at 20 µM; hits give high values.
Chain of Mannose-6-phosphate isomerase (Homo sapiens) (P34949 whole entry, looked up): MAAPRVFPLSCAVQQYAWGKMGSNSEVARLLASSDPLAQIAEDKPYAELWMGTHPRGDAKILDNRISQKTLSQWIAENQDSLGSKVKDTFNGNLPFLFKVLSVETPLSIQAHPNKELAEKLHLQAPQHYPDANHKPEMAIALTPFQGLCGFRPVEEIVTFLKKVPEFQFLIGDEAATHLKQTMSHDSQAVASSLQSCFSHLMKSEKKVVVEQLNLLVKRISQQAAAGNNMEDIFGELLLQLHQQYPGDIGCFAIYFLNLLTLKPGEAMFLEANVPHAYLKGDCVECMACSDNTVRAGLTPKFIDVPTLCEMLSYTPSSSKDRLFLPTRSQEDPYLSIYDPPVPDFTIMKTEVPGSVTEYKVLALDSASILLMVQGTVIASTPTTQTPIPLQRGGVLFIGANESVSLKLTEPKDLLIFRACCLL
Take `CCOc1ccccc1NS(=O)(=O)c1cn(C)nc1C`: the inhibition was -10.4%. With `Cc1cc(=O)n(C)c2ccccc12` the figure was -8.5%; with `CCOC(=O)CCCNC(=O)COC(=O)c1cccc(C)c1O`, -3.7%. With `COc1ccc(N=Cc2oc3ccc4ccccc4c3c2O)cc1`, the inhibition is 13.8%. With `CCN1CC=C2C(C#N)=C(N)C(C#N)(C#N)C(CCc3ccccc3)C2C1` (centres undefined), the inhibition is 52.5% (active). Turning to `COc1cccc2c(=O)c(C/C=C(/C)Cl)c(C)[nH]c12`, the inhibition is 4.6%. Consider `CCOc1ccc(N/C(C)=C\C(=O)c2ccc3c(c2)OCCO3)cc1`, for which the inhibition was 61.4% (active). With `COc1cc(C2C(C#N)=C(N)Oc3cc(C)n(CCN4CCOCC4)c(=O)c32)cc(OC)c1OC` (centres undefined) the figure was -11.7%. `COc1cc2c(cc1O)CC[n+]1cc3c(OC)c(OC)ccc3cc1-2`: the inhibition was 39.9%. `CCOC(=O)N1CCN(Cc2ccccc2Cl)CC1`: the inhibition is 4.6%. With `O=C(NC1CCCc2ccccc21)c1ccc(CNc2c(N3CCOCC3)c(=O)c2=O)cc1` (centres undefined) the figure was -6.9%.

Turning to `Cn1c(=O)cc(-c2ccccc2)c2ccccc21`, the inhibition was 0.3%. With `CCOC(=O)c1sc2ncnc(N3CCN(CC)CC3)c2c1C` the figure was -2.6%. On to `Nc1nc(Cl)cc(Sc2ccc3ccccc3c2)n1`, for which the inhibition is 1%. The result for `CN(C)CCCNc1oc(-c2ccccc2)nc1C#N` reads -7.3%; that for `CC(CCc1ccccc1)NC(=O)CN1CCc2ccccc2C1` (centres undefined), 3.9%; that for `O=C(CCNc1ccc(F)cc1)c1cccc([N+](=O)[O-])c1`, 48.4%. `O=C1CC(=O)N(CCc2ccccc2)C(=O)N1CCc1ccccc1`: the inhibition is 7.8%.

Regarding `CC1CCN(S(=O)(=O)c2cccc(C(=O)NCc3ccco3)c2)CC1`, the inhibition was -3.8%. On to `O=C(Nc1cccc2nsnc12)c1ccc(-c2cccc(Cl)c2)o1`, for which the inhibition is 50.2% (active). Turning to `Cc1nc2ccc(NC(=S)N3CCCC3)cc2nc1C`, the inhibition is 52.8% (active). With `O=C1OC(Nc2ccc(Br)cc2F)c2ccccc21` (centres undefined), the inhibition was -12.4%.

For `CN1CC(=O)N(CC(=O)N2CCC(Cc3ccccc3)CC2)C1=O`, the inhibition is -3.5%.

For `CN(CC(=O)Nc1ccc(F)cc1)c1ccc(S(=O)(=O)N2CCCC2)cn1`, the inhibition is 1.4%. With `CC(C)(C)NC(=O)COC(=O)Cc1ccc(Cl)cc1`, the inhibition is -0.9%. Consider `CN(C)S(=O)(=O)c1ccc(NC(=S)NC(=O)Cc2ccccc2)cc1`, for which the inhibition is -3.1%.

`CCC(C)C(=O)N1c2ccccc2C(=C2SC(C(=O)OC)=C(C(=O)OC)S2)C(=S)C1(C)C` (centres undefined): the inhibition is 48.7%. For `O=C(CN1N=C(c2ccc(Cl)cc2)CCC1=O)NCc1cccs1`, the inhibition was 59.2% (active). As to `CC(SC1CCCC1)C(=O)Nc1ccnn1C(C)C` (centres undefined), the inhibition was -2.4%. `CCN(CC)c1cc(C)c2cc(NC(=O)c3ccc(Br)o3)ccc2n1`: the inhibition was 70.4% (active). On to `COc1cc(OC)nc(Oc2ccccc2C(=O)Oc2cccc(C)c2)n1`, for which the inhibition is 7%. Regarding `Nc1cc(Cl)ccc1Oc1ccccc1`, the inhibition is -2.5%. On to `Fc1ccc(NC(=S)N/N=C/c2ccc(F)c(F)c2)c(F)c1`, for which the inhibition is -6.4%. `Cc1ccc(C2C(C#N)=C(N)Oc3n[nH]c(C)c32)cc1` (centres undefined): the inhibition is 8.4%. On to `COc1ccc(-n2c(NC(=O)c3ccc(Br)o3)c(C#N)c3nc4ccccc4nc32)cc1`, for which the inhibition is 66.9% (active). With `NC1CCCCC1N=Cc1c(O)n(CCc2ccc(F)cc2)c(=O)[nH]c1=O` (centres undefined) the figure was 2.4%; with `COc1ccc(NC(=O)Nc2ccc(N3CCOCC3)c3nonc23)c(OC)c1`, 55.8% (active); with `COc1cc(NC(=O)CCNC(=O)Cn2cnc3ccccc3c2=O)cc(OC)c1OC`, 10.9%. Consider `Cc1sc2nc3c(C(=O)N4CCCC4)cc(C(=O)c4ccccc4O)cn3c(=O)c2c1C`, for which the inhibition was 7.7%. Regarding `CCC(C)C(NC(=O)c1ccc(Cl)cc1Cl)C(=O)O` (centres undefined), the inhibition is 1.7%.

As for `O=C1Nc2ccc(S(=O)(=O)N3CCCC3)c3ccc(S(=O)(=O)N4CCCC4)c1c23`, the inhibition was 32.5%.

Turning to `O=C(NC1CC1)C1=C[C@H](C2CC2)C[C@H](OCCCCO)O1`, the inhibition was 0.3%. With `CC(C)C(=O)Nc1ccc2nn(-c3ccccc3)nc2c1`, the inhibition was -0.5%. For the compound `CC1CCN(C(=S)Nc2ccc(F)cc2)CC1`, the inhibition was -10.5%.

As to `O=C1N/C(=C\c2ccccc2)C(O)=C1C=NCc1ccccc1`, the inhibition is -1.9%. On to `COc1ccc(-c2cc(CNC(=O)CN3CCN(C)CC3)on2)cc1`, for which the inhibition is 20.4%. In the case of `COC(=O)c1ccc(CSc2ccc3nnc(-c4cccnc4)n3n2)o1`, the inhibition is 0.3%. The result for `Cc1ncc(S(=O)(=O)c2ccccc2)c(-c2ccccc2)n1` reads -4.6%; that for `COc1ccc(/C=N/NC(=O)c2nn(-c3ccc(C)c(C)c3)c(=O)c3ccccc23)cc1`, 22.6%; that for `CC1=CC(=O)C(C(C)C)=CC1=NC(=O)c1ccc(C)cc1`, 79% (active).

With `FC(F)(F)c1cnc(Oc2cccc3ccccc23)c(Cl)c1`, the inhibition is 10.7%. For the compound `O=c1c2c(nc3n1CCCCC3)-c1ccccc1CC21CCCCC1`, the inhibition was 1.4%. For the compound `CCOC(=O)c1c(C)[nH]c(C)c1C(=O)COC(=O)c1ccc(S(=O)(=O)N(CC)CC)cc1`, the inhibition is 4.4%. As to `CCOC(=O)C(NC(=O)Nc1ccccc1)(OCC)C(F)(F)F` (centres undefined), the inhibition is 5.2%. `CCNc1sc(C(=O)c2cccs2)c(N)c1-c1nc2ccccc2s1`: the inhibition was -5.3%.

For the compound `O=C(COc1cccc2cccnc12)NCc1cccs1`, the inhibition is 37.7%.

Regarding `Cc1ccc(-n2nnnc2SCC(=O)NNC(=O)c2ccc([N+](=O)[O-])cc2)cc1`, the inhibition was 8.5%. On to `CNC(=O)NC(=O)C(C)OC(=O)CCCSc1nc2ccccc2s1` (centres undefined), for which the inhibition is 4.7%. The result for `CCc1ccc(NC(=O)CC2C(=O)Nc3c2c(=O)n(C)c(=O)n3C)cc1` (centres undefined) reads 2.9%.

On to `Cc1ccsc1C=Nc1ccc(O)cc1`, for which the inhibition is 45.3%. Regarding `O=C1CC(c2ccccc2)CC(O)=C1C=NCc1ccccc1Cl` (centres undefined), the inhibition is 4.3%. For the compound `COc1cccc(C2=Nc3cccc4cccc(c34)N2)c1`, the inhibition was -64.5%. For `CC(C)c1ccc(NC(=S)Nc2ccc3cn[nH]c3c2)cc1`, the inhibition was 46.1%. `COc1ccccc1CC(=O)NCC(c1ccco1)N1CCCCC1` (centres undefined): the inhibition is 58.9% (active). In the case of `Cc1cc(C(=O)Nc2sc3c(c2C#N)CCC(C)C3)cs1` (centres undefined), the inhibition is -2.5%. Turning to `Cn1c(=S)n(/N=C/c2ccc3c(c2)OCO3)c2ccccc21`, the inhibition is -3.6%. For `CCn1cc(C(=O)N2CCn3c(nc4ccccc43)C2)c(=O)c2ccc(C)nc21`, the inhibition was -2%. In the case of `Nc1ccc2cn[nH]c2c1`, the inhibition is 53.1% (active). `O=C(N=Nc1c(O)[nH]c2ccccc12)c1cc(NS(=O)(=O)c2cccs2)cc(NS(=O)(=O)c2cccs2)c1`: the inhibition was -0.7%. As to `Cc1cccc(OCC(=O)O/N=C(\N)Cc2cccs2)c1`, the inhibition was 0%. For the compound `NC(=S)Nc1ccc2c(c1)OCO2`, the inhibition is 1.7%. The result for `CC(C)CC(=O)Nc1ccc2nn(-c3ccccc3)nc2c1` reads 26.4%; that for `CN1CCN(/C=C2\SC(=S)NC2=O)CC1`, -4.7%. For the compound `O=C(CCCn1c(=O)oc2ccccc21)NC1CCCCCC1`, the inhibition is -6.9%.

Take `COc1ccc(N=Cc2cc(Cc3ccccc3Cl)cc([N+](=O)[O-])c2O)cc1OC`: the inhibition was 54.9% (active). For the compound `CC(/C=N/NC(=O)c1cc(-c2ccccc2)nc2ccccc12)=C\c1ccco1`, the inhibition is 63.2% (active). Take `Cc1cc(N2CCOCC2)nc2ccc(NC(=S)N3CCN(Cc4ccccc4)CC3)cc12`: the inhibition is 35.3%.

As for `COc1ccc(NC(=O)COC(=O)[C@@H]2CCCN2S(=O)(=O)c2ccccc2F)c(OC)c1`, the inhibition was -1.3%. Regarding `COc1ccc(N=Cc2c(O)ccc3ccccc23)cc1`, the inhibition is 68.5% (active). On to `COc1ccccc1Cn1c(/C=C/c2ccccc2)nc2ccccc21`, for which the inhibition is 4.9%. For the compound `COc1ccccc1Nc1ccc(N)cc1`, the inhibition is 23.2%. With `Cc1ccc(C(C(=O)NCc2ccco2)N(C(=O)Cc2cccs2)c2cccnc2)cc1` (centres undefined), the inhibition is -5%.

`COc1ccc(C)cc1-n1c(SCC(=O)Nc2cc(C)on2)nc2ccccc2c1=O`: the inhibition is 10.8%. As for `COc1ccc(NC(=S)Nc2cccc(Cl)c2Cl)cc1OC`, the inhibition is 40.9%. With `Cc1ccc2cccc(NC3OC(=O)c4ccccc43)c2n1` (centres undefined), the inhibition was 59.9% (active). `c1ccc2c(CCNc3ncnc4nc[nH]c34)cccc2c1`: the inhibition is 10%. For the compound `O=C1c2ccccc2C(=O)N1c1cccc2cccnc12`, the inhibition was -2.2%. For `O=[N+]([O-])c1ccc(N2CCCCC2)cc1N1CCOCC1`, the inhibition is 4.6%. Consider `COc1ccc(O)c(C=Nc2cc(NC(C)=O)c(Cl)cc2Cl)c1`, for which the inhibition was 19.4%. Regarding `Cc1ccccc1N=Cc1cc2c(cc1[N+](=O)[O-])OCO2`, the inhibition is 53.3% (active). As for `Cc1ccc(Cl)cc1NC(=O)C[n+]1ccc(Cc2ccc([N+](=O)[O-])cc2)cc1`, the inhibition was 55.3% (active). With `O=C(CCNS(=O)(=O)c1cccs1)NC1CCN(Cc2ccccc2)CC1` the figure was 6.1%; with `COCCCNC(=O)Cc1ccccc1OC`, -3.4%. On to `CC(=O)Nc1cccn(Cc2c(Cl)cccc2Cl)c1=O`, for which the inhibition is 8.5%. Regarding `N#C/C(=C\c1ccc(-c2ccccc2[N+](=O)[O-])o1)C(=O)Nc1nc(-c2cccs2)cs1`, the inhibition is 53.1% (active).

In the case of `CCn1c(SCC(=O)N2CCN(S(=O)(=O)c3ccccc3)CC2)nnc1-c1cccs1`, the inhibition was -3.1%. As to `CCOC(=O)c1ccc(NCc2nc3ccccc3[nH]2)cc1`, the inhibition was -1.4%. As to `CCN(CC)c1ccc(/C=N/NC(=S)NCc2ccccc2)c(O)c1`, the inhibition was 1.2%. Regarding `Cc1cc2nc(-c3ccc(SCC(=O)Nc4nccs4)nc3)[nH]c2cc1C`, the inhibition was -0.3%.
